# About 83,000 compounds went through this panel and 20% of them were active in at least one assay; those are over-represented in the sample as a whole.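 Plates (96-well) were seeded with cells, treated with compound at one concentration, and incubated for 48 hours before percent growth was determined.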 A number with no mark means an inactive call. The source made the active and inactive calls. The calls were made as follows: active = growth percent below 10; inactive = the rest.
# System: HL-60(TB) leukemia
# Assay: NCI-60 one-dose screen, 48 h (100 = growth as untreated, 0 = no growth, -100 = all killed)
# Details: 10 µM unless noted
row,Structure (SMILES),growth
1,O=C1CC[C@@H](C(=O)N[C@H]2CSSC[C@@H](C(=O)N/C=C/c3ccc(O)cc3)NC(=O)[C@H](Cc3ccccc3)NC(=O)[C@@H]3CCCN3C(=O)[C@@H]3CCCN3C2=O)N1,74%
2,Cc1cc(N2CCCCC2)cc(C)c1-c1csc(NC(=O)c2ccncc2)n1,21.8%
3,CCOC(=O)NCCCC(=O)NCCc1ccccc1,102%
4,Nc1nc(Cl)c2[nH]cnc2n1,89.5%
5,CCCCCCN1CCN(Cc2ccc(N(CC)CC)cc2)C(=O)C1=O,-19.1% (active)
6,OCCCc1ccccc1,99%
7,CCOC(=O)CSc1nc2sc3c(c2c(=O)n1-c1ccc([N+](=O)[O-])cc1)CCCCC3,88.4%
8,C=CC1=NC(C)(C)CC(C)O1 (stereo not given),96.7%
9,N=C(N)c1ccc(-c2ccc(-c3ccc(Cl)c(Cl)c3)o2)nc1,15.1%
10,COc1ccccc1CNc1c2ccccc2nc2ccccc12,44.8%
11,O=C(COc1cccc(/C=C2\Cc3ccc(Cl)cc3C2=O)c1)Nc1nccs1,62.2%
12,O=C(/C=C/c1cccc([N+](=O)[O-])c1)c1ccc(O)c(CN2CCN(c3cc4c(cc3F)c(=O)c(C(=O)O)cn4C3CC3)CC2)c1,8.41% (active)
13,CC[C@H](CC[C@@H](C)[C@H]1CC[C@H]2[C@@H]3CC=C4C[C@@H](OCCc5nn[nH]n5)CC[C@]4(C)[C@H]3CC[C@]12C)C(C)C,103%
14,O=S(=O)(c1cc(Cl)ccc1O)c1cc(Cl)ccc1O,74.2%
15,CC(=C(c1ccc(OCCN2CCCCC2)cc1)c1ccc(OCCN2CCCCC2)cc1)c1ccc(Cl)cc1,-62% (active)
16,O=C(NO)c1ccc(Cn2c(=O)n(CCc3ccc(O)cc3)c(=O)c3ccccc32)cc1,89.3%
17,OCC1OC(n2ccc3c2ncn2ncnc32)C(O)C1O (stereo not given),-14.4% (active)
18,COC(=O)c1ccc(C(=Nc2ccc(N(C)C(=O)CN3CCN(C)CC3)cc2)c2c(O)[nH]c3ccc(C(=O)OC)cc23)cc1,14.4%
19,CC1=CC(=NC(=O)CBr)C=C/C1=N\S(=O)(=O)c1ccccc1,67.2%
20,CCCSc1nc2ccc(C)cc2cc1/C=[N+](\[O-])c1ccccc1,14.1%

row,Structure (SMILES),growth
1,CCc1ccc(Oc2c(-c3ccc(OCc4ccc(Cl)cc4)cc3O)nn(C)c2C(F)(F)F)cc1,-36.9% (active)
2,CC(=Nc1ccccc1)C1=C(O)C(Cc2ccc(F)cc2)NC1=O (stereo not given),-12.3% (active)
3,CCCn1cnc2c1c(=O)n(CCCCC(C)=O)c(=O)n2C,91.4%
4,O=C(CS(=O)c1oc(-c2cccs2)nc1S(=O)(=O)c1ccc(Br)cc1)c1ccccc1 (stereo not given),87.9%
5,c1ccc2c(c1)Cc1ccccc1N2CCN1CCCCC1,85.1%
6,O=C1c2cccc3c([N+](=O)[O-])ccc(c23)C(=O)N1CCCCl,-25.4% [100 µM] (active)
7,COc1cccc(/C=N\NC(=O)c2ccncc2)c1O,9.43% (active)
8,N#CCCN1C/C(=C/c2ccc(Br)cc2)C(=O)/C(=C/c2ccc(Br)cc2)C1,1.68% (active)
9,O=C(Nc1ccc(-n2ccc3c(NC(=O)c4ccccc4)nccc32)cc1)Nc1ccc(Cl)c(Cl)c1,-16.4% (active)
10,Cc1nn(-c2ccccc2)c2nc3c(c(-c4ccc(Cl)cc4)c12)CNC1(CCSCC1)N3,72.9%
11,Cc1cc(=O)[nH]c(/C(=N/Nc2ccccc2)C(=O)c2ccc(Cl)cc2)n1,50.7%
12,O=C(O)c1ccc2c(c1)C(=O)N(Cc1ccccc1)C2=O,93.1%
13,N#CN1CCC[C@H]1C(=O)N1CCc2c(-c3[nH]nc4ncccc34)cccc21,-30.7% (active)
14,O=C(/C(=N/O)S(=O)(=O)c1ccccc1)c1cccs1,90.9%
15,NC(=O)c1cc(Br)ccc1NC(=O)/C=C/c1ccccc1,-22.9% (active)
16,CCc1nc2ccc(Cc3ccc(C(=O)NO)cc3)cc2c(=O)n1CCc1ccccc1,-20.3% (active)
17,c1ccc2c(c1)ncn2-c1nc2ccccc2n2c1nc1ccccc12,102%
18,CCN1CCN(CCOc2ccc(CNc3ccc4nc(CCC5CCCCC5)[nH]c4c3)cc2)CC1,-12.7% (active)
19,Oc1c(Cl)cc(Cl)c2ccc(Cn3cc(-c4cccc(C(F)(F)F)c4)nn3)nc12,-18.9% (active)
20,CSC1=NCCCC1,99.8%

# — PubChem BioAssay (NCI)
